# Screening data deposited in PubChem BioAssay by National Center for Advancing Translational Sciences (NCATS).
# Only some compounds are listed: those with a hit (about 21% of all), similar ones and a draw of the others.
# Pf growth 48h: inhibits P. falciparum growth in the first generation, 48 h | P. falciparum luciferase growth in erythrocytes, 48 h | Potency, µM (doses to about 28.7 µM), for inactives: at the top dose activity change, negative = inhibition, most hits filed as inhibitors | 310,000 tested, 5.9% active | AID 504832; further: potency means the concentration at half of the fitted maximal effect; on the % scale 0 is the no-effect control and ±100 the full control effect
#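 Luciferase-expressing P. falciparum in infected erythrocytes (2% hematocrit, 0.1% parasitemia final) in RPMI 1640/0.5% Albumax were exposed to compound for 48 hours at 37 C, 5% CO2; growth read as luminescence.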
# HCV inh: blocks hepatitis C virus; Huh7.5.1 HCVcc-Cre infection, luciferase reporter, 44 h; 340,000 tested, 3.4% active; AID 651820; Potency, µM (top dose mostly 41.8 µM), for inactives: at the highest dose activity change, negative = inhibition, most hits filed as inhibitors; further: potency means the concentration at half of the fitted maximal effect; on the % scale 0 is the no-effect control and ±100 the full control effect
#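 Infectious HCV cell culture screen: compound-treated cells (1,000/well, pre-plated 4 h) are infected with HCVcc-Cre at roughly 0.5 moi and grown 44 h. Infection is quantified by luciferase signal after 15 min substrate incubation at room temperature.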
# Shiga inhibitor: inhibitors of Shiga toxin in Vero cells. inhibition, % at 38.7 µM. 290,000 tested, 9.2% active. Vero cells, Shiga toxin protein synthesis inhibition reporter; in the data active means inhibition mostly above about 28%, no sharp cut-off; inactive means mostly below about 43%; further: 0% is about no effect
# HCMV inh: inhibitors of human cytomegalovirus | HFF cells, HCMV-luciferase reporter, 72 h; hits give low values | activity change, negative = inhibition, % at 57.5 µM | 410,000 tested, 4.5% active; in the data active means activity change below about -60%; inconclusive means no clear call, values can overlap the other calls; inactive means above about -39%; further: on the % scale 0 is the no-effect control and ±100 the full control effect
#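 Two-dose cell screen: HFF monolayers treated with compounds and infected with luciferase-expressing HCMV at 1 PFU/cell, 72 h at 37C, then lysed for luciferase measurement.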
# Pf growth 96h: P. falciparum growth inhibition at 96 hours | AID 504834 | Potency, µM (series often up to 28.7 µM), for inactives: at the top dose activity change, negative = inhibition, most hits filed as inhibitors | 320,000 tested, 6.9% active | P. falciparum luciferase reporter growth, 96 h; further: potency means the concentration at half of the fitted maximal effect; on the % scale 0 is the no-effect control and ±100 the full control effect
#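 Infected RBCs, 2% Hct / 0.05% parasitemia final; luciferase-reporter P. falciparum; cpd 96 h, 37 C, 5% CO2; luciferase detection reagent; luminescence.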
# Cycloheximide cs: counter-screen hit for Shiga toxin inhibitors, cycloheximide; AID 2314; 300,000 tested, 12% active; cell reporter, cycloheximide protein synthesis inhibition counterscreen; max response, %; in the data active means max response mostly above about 13%, no sharp cut-off; inactive means mostly below about 14%; further: read at 38.3 µM for the half of the compounds with a filed dose; 0% is about no effect
# Active calls of the source: *; i = inactive; ? = inconclusive; · = not tested or not shown; + = active, no number; ! = not confirmed by another sample; [ ] = dose if it differs, or a comment. Unless noted, the call rests on the fitted dose curve; in most records, active means well fitted inhibition curve with a large enough effect; inconclusive means small, poorly fitted or top-dose-only effect, or another doubt; inactive means no such curve, though single readings can be large or run the other way.
SMILES,Pf growth 48h,HCV inh,Shiga inhibitor,HCMV inh,Pf growth 96h,Cycloheximide cs
Cn1c(=O)[nH]c(=O)c2c1nc(Br)n2CCCSc1nc2ccccc2o1,-23%,?,-2,-61*,·,9
COc1ccc(CCNC(=O)CSc2nnc(C(C)N(C)C)n2Cc2ccccc2)cc1OC (stereo not given),?,-4%,-20,-10,-21%,-2
CCc1nnc(NC(=O)C23CC4CC(CC(C4)C2)C3)s1,74%,12%,56*,78,114%,24*
CC(C)C(C)NC(=O)Cn1cnc2c(oc3ccccc32)c1=O (stereo not given),25%,1%,38,15,40%,17*
Cc1ccc(C(=O)NCC(=O)NC2CCCCCC2)cc1,17%,-4%,26*,-97*,?,+
CCc1ccc(-c2[nH]nc3nc(-c4ccc(OC)cc4)cc(C(=O)NCCCOC)c23)cc1,·,·,·,-11,·,·
O=[N+]([O-])c1ccc(-c2c(-c3ccccc3)ncc3cc(F)ccc23)cc1,2.6µM*,?,·,-35,5.2µM*,·
C[C@H](CO)N1C[C@H](C)[C@H](CN(C)C(=O)C2CCCCC2)OCc2cnnn2CCCC1=O,·,·,·,-9,·,·
Cc1ccc(OCC(O)CN2CCC(Cc3ccccc3)CC2)c(C)c1 (stereo not given),-21%,11µM*,-1,-77*,?,-12
Cc1sc2ncnc(Sc3ccccc3C(=O)Nc3ccc(Br)cc3)c2c1C,9.3µM*,5.6µM*,51*,-27,6.6µM*,29*
CCOc1ccc(C(=O)NNC(=O)CNC(=O)c2ccc(C)s2)cc1OC,?,10%,·,0,-15%,·
COc1ccc(C(=O)Nc2ccc(N3CCOCC3)cc2)cc1S(=O)(=O)N1CCOCC1,43%,?,·,-13,9%,·
CNC(=O)c1nn(-c2ccc(Cl)cc2)ccc1=O,-1%,1%,16,19,21%,1
CN(CC(=O)Nc1cc(S(=O)(=O)N2CCCCCC2)ccc1Cl)Cc1ccc2c(c1)OCO2,12µM*,?,·,-1,?,·
O=C(N/N=C/c1cccc(O)c1)c1ccc2c(c1)OCCO2,144%,8%,9,157,150%,9
CCC(C)c1ccc(-c2cc(C(=O)OCC(=O)Nc3cc(C)on3)c3ccccc3n2)cc1 (stereo not given),·,28%,24,58,144%,12
Cc1nc(C)c(C(=O)N/N=C/c2cn(C)c3ccccc23)s1,·,?,-12,16,20%,-5
COc1cc2[nH]c(=O)n(CCCC(=O)N3CCN(c4cccc(C(F)(F)F)c4)CC3)c(=O)c2cc1OC,·,·,·,-7,·,·
C#CCNC(=O)C[C@@H]1C[C@@]2(C(=O)OC)CCCCC=C2N(CCc2ccc(OC)c(OC)c2)C1=O,·,·,·,-2,·,·
CC(CS(=O)(=O)c1ccccc1[N+](=O)[O-])N1CCOCC1 (stereo not given),12µM*,32%,-7,-81*,19%,12
Cc1ccccc1C(=O)NC1CCN(CC(=O)Nc2ccccc2Cl)CC1,-13%,?,-9,6,0.93µM*,-1
S=C(Nc1ccc(Cl)cc1)NC1CC2CCC(C1)N2Cc1ccccc1 (stereo not given),3.3µM*,?,-7,?,22%,0
Cn1nnnc1SCc1nnc(-c2ccc(Cl)cc2)o1,26%,-5%,56*,35,·,29*
O=C(COC(=O)CCC(=O)c1cccs1)Nc1ccccc1[N+](=O)[O-],8%,10%,-14,?,12%,-2
Cc1ccc(N(C(C)C(=O)N2CCOCC2)S(C)(=O)=O)cc1C (stereo not given),?,12%,-9,-24,9.3µM*,-4
SMILES,Pf growth 48h,HCV inh,Shiga inhibitor,HCMV inh,Pf growth 96h,Cycloheximide cs
Cn1c(=O)[nH]c(=O)c2c1nc(N1CCCC1)n2CCCSc1nc2ccccc2o1,?,-23%,-9,-17,-2%,3
O=C(CNC(=O)c1ccc(Cl)cc1)N/N=C/c1cccnc1,9%,2%,27,-20,4%,-1
CCN(CC(=O)Nc1ccc(N2CCOCC2)cc1)C(=O)COc1ccccc1OC,-3%,23%,27,34,14%,20
Cc1nn2c(=O)cc(COC(=O)c3ccc(NC(=O)c4cccs4)cc3)nc2s1,·,·,·,-100*,·,·
Cc1ccc(/C=C/C(=O)Nc2nnc(C)s2)o1,64%,1%,61*,37,-26%,8
Cc1cccc(NCc2nc3ccccc3n2Cc2ccccc2)c1,·,-23%,15,18,?,12
COc1ccc(NC(=O)c2cccs2)cc1OC,52%,-6%,19,34,170%,19*
CC[C@H](C)[C@H](NC(=O)[C@H](Cc1ccc(O)cc1)NC(=O)[C@@H](NC(=O)[C@@H](N)CCCN=C(N)N)C(C)C)C(=O)N[C@@H](Cc1cnc[nH]1)C(=O)N1CCC[C@H]1C(=O)N[C@@H](Cc1ccccc1)C(=O)O,·,·,-11,·,·,1
O=c1c2sc(-c3ccccc3)cc2nc2n1CCC2,240%,8%,26*,27,425%,24*
CCCCCCSc1ccc(-c2nc3ccc(Cl)cn3c2NC2CCCCC2)cc1,·,17%,·,-21,·,·
N/C(=N\OCc1ccccc1)c1nonc1N,227%,-10%,99*,-15,?,55*
COc1ccccc1-c1c(C)nn2c(C(F)(F)F)cc(-c3ccccc3)nc12,·,·,·,-10,·,·
CCC(=O)Nc1c(-c2ccc3ccccc3c2)nc2ccccn12,62%,-5%,50,58,89%,38*
CC(c1ccon1)N(C)C(=O)CCc1nnc(Cc2ccc(-c3ccccc3)cc2)o1 (stereo not given),?,?,40,9,26%,16*
Cc1nc(NC(=O)c2cccc(-c3cc4ccccc4oc3=O)c2)ccc1Br,95%,?,31,-32,-18%,2
Cc1cc(C)nc(NC(=O)c2cccs2)n1,30%,9%,34,10,88%,12
Cc1ccc(C(=O)Nc2cccc(C(=O)O)c2)cc1,·,15%,71*,-1,2%,42*
CCOC(=O)c1cc2occc2n1CC(=O)N1CCCc2ccccc21,9.3µM*,-22%,13,7,i,12
CS(=O)(=O)c1ccc(Cl)c(C(=O)O)c1,35%,14%,-13,24,3.7µM*,7
O=C1CN(C(=O)COC(=O)c2cccs2)c2ccccc2N1,9%,5%,·,20,28%,·
CCN(CC(=O)Nc1c(C(=O)OC)[nH]c2ccc(C)cc12)c1ccc2c(c1)OCO2,13µM*,8.9µM*,-14,-5,?,-2
